This is a sample that favours compounds with a hit; in the whole collection about 1.9% have one here.
BaF3 parental = reduces parental Ba/F3 cell viability, JAK2V617F counter-screen | inhibition, % at 5.6 µM | AID 1486 | CellTiter-Glo ATP luminescence | 220,000 tested, 1.1% active;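 active = inhibition above a per-campaign cutoff, the mean inhibition of all tested compounds plus 3 SD, cut at about 27% in these data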;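 also: 0% = DMSO wells and 100% = JAK Inhibitor I control wells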
KLF5 inh = inhibitors of KLF5 expression; inhibition, % at 5 µM; 290,000 tested, 0.23% active; AID 1700; DLD-1 KLF5 promoter-luciferase reporter, luminescence;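 active = inhibition above a per-plate limit of that plate's mean compound inhibition plus 3 SD, cut at about 60% in these data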;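 also: 0% = DMSO wells and 100% = LY294002 at 200 µM; higher means less KLF5 promoter-driven luciferase light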
IEC-6 cytotox = IEC-6 cytotoxicity, counter-screen for KLF5 inhibitors. luminescence viability. AID 1825. 290,000 tested, 0.78% active. inhibition, % at 5 µM;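 also: 0% = plate median of test compound wells and 100% = cytotoxic reference compound wells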
Ba/F3 V617F tox = lowers viability of Ba/F3 cells expressing EpoR and JAK2V617F. ATP luminescence. 220,000 tested, 1.1% active. inhibition, % at 5.6 µM;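 active = inhibition above the campaign mean plus 3 SD over all tested compounds, cut at about 24% in these data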;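 also: cytokine-independent growth of Ba/F3 cells driven by EpoR plus mutant JAK2; 0% = DMSO-treated cells and 100% = JAK inhibitor I control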
APP transl inh = APP translation inhibition; 190,000 tested, 0.82% active; inhibition, % at 2 µM; SH-SY5Y APP 5'UTR-luciferase reporter, luminescence;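 active = inhibition above a set limit, derived from the sample mean plus 3 SD, cut at about 45% in these data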
IEC-6 tox confirm = IEC-6 cytotoxicity, confirmation assay | shares compounds with IEC-6 cytotox | IEC-6 rat intestinal epithelial viability, luminescence | inhibition, % at 5 µM | 1,900 tested, 63% active;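 also: 0% = vehicle and 100% = reference cytotoxic drug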
Starred values were filed as active, the others as inactive; . = no result shown. Rule as the data show it, unless noted: active = inhibition above about 22%; inactive = the rest.

SMILES	BaF3 parental	KLF5 inh	IEC-6 cytotox	Ba/F3 V617F tox	APP transl inh	IEC-6 tox confirm
Cc1c(Nc2cc(Cl)c3nonc3c2[N+](=O)[O-])c(=O)n(-c2ccccc2)n1C	103*	3	96*	95*	95*	9
O=C(N/N=C/c1ccc(O)cc1)Nc1cccc2nsnc12	26	-26	81*	2	12	91*
COc1cccc(NC(=O)CSC2=C(C#N)C(c3ccco3)C3=C(CCCC3=O)N2)c1 (stereo unspecified)	76*	45	50*	67*	8	5
NC(=NCCc1ccccc1)NS(=O)(=O)c1ccccc1F	.	-38	-6	.	.	.
CCOc1ccc(/C=C/c2nc(C#N)c(NCCCOC)o2)cc1	.	54	74*	.	.	61*
CN(C)c1ccc(-c2nn3c(-c4ccccc4Cl)nnc3s2)cc1	13	23	35*	9	90*	57*
Cc1ccc(Oc2nc3ccccn3c(=O)c2/C=C(\C#N)C(=O)NC2CCS(=O)(=O)C2)c(C)c1 (stereo unspecified)	.	-6	56*	.	.	34*
CC1=CC(=C2C(=O)c3ccccc3C2=O)C=C(C)O1	3	-40	-1	-1	-11	.
O=C1c2ccccc2C(=O)N1c1cccc2cccnc12	10	-23	44*	3	-10	9
CC(C)(C)c1ccc(-c2cn(-c3ccc(Br)cc3)c3[n+]2CCCS3)cc1	84*	35	50*	100*	6	51*
O=S(=O)(Nc1cccc(-c2cn3c(n2)SCC3)c1)c1ccc(F)cc1F	.	-16	6	.	.	.
CC(NC(=O)c1ccc([N+](=O)[O-])o1)C12CC3CC(CC(C3)C1)C2 (stereo unspecified)	.	-7	60*	.	.	5
O=[N+]([O-])c1ccc(N2CCN(S(=O)(=O)c3ccccc3)CC2)cc1	.	-21	-1	.	.	.
Cc1ccc2nc3c(cc2c1)CN(Cc1ccco1)C(=NCC1CCCO1)S3 (stereo unspecified)	6	-32	2	1	18	.
CCOC(=O)c1cc2c(ccn2C)n1CC(=O)N(Cc1ccccc1)c1ccc(F)cc1	9	5	-8	0	0	.
Nc1nc(Nc2ccccc2F)nc(N2CCCC2)c1[N+](=O)[O-]	.	-16	23*	.	.	22*
O=C(O)CCCCCCCCc1cn(Cc2ccc(C(=O)c3ccccc3)cc2)nn1	.	-27	72*	.	.	24*
Cc1ccc(OCC(O)CN2CC3(C)CC2CC(C)(C)C3)cc1 (stereo unspecified)	4	8	-2	-3	7	.
CCOc1cc(C=O)cc(Cl)c1OCC(N)=O	10	-2	2	3	9	.
COc1cc(F)ccc1S(=O)(=O)NCc1cccnc1	.	-41	1	.	.	.
CCc1nnc(NC(=O)C(NC(=O)c2ccccc2Cl)C(C)C)s1 (stereo unspecified)	1	14	-2	0	10	.
Cc1cc(-c2ccc(C(C)C)c(S(=O)(=O)N3CCN(c4ccccc4)CC3)c2)on1	.	50	78*	.	.	53*
Cc1ccc(-c2[nH]c3ccccc3c2C(C[N+](=O)[O-])c2ccco2)cc1 (stereo unspecified)	3	11	25*	0	-14	10
Fc1ccc2[nH]c3c(NCc4ccccc4)ncnc3c2c1	.	-8	33*	.	.	30*
Cc1ccc2[nH]c(C(=O)N/N=C/c3ccc([N+](=O)[O-])cc3)c(C)c2c1	.	32	34*	.	.	26*
SMILES	BaF3 parental	KLF5 inh	IEC-6 cytotox	Ba/F3 V617F tox	APP transl inh	IEC-6 tox confirm
N#Cc1ccc(Nc2ccccc2)c(N)c1	0	-69	3	0	-7	.
NC(N)=N/N=C/c1ccc(Br)cc1	34*	10	26*	10	28	56*
CCCC[C@H](CN[C@@H](CNC)[C@H](C)CC)NCCC12CCC(CC1)C2	.	-22	39*	.	.	102*
Cc1ccc(NC(=O)Nc2cc(C(F)(F)F)c[nH]c2=O)cc1	.	-11	4	.	.	.
COc1cc2c(cc1OC)CN(C(=O)/C=C/c1ccccc1[N+](=O)[O-])CC2	.	15	24*	.	.	16
O=C1CC(c2ccccc2)=Nc2ccccc2N1	7	3	-2	1	0	.
Cc1onc(-c2ccccc2)c1C(=O)N1CCC(CO)(Cc2ccccc2)CC1	.	-19	0	.	.	.
CCN1/C(=C/c2ccc3cc(C)ccc3[n+]2CC)Sc2ccccc21	106*	41	50*	102*	81*	70*
C=CCn1c(SCc2c(C)noc2C)nc2ccccc2c1=O	72*	58	83*	71*	94*	57*
Cc1ccc(C(=O)Sc2cccccc2=O)cc1	.	31	99*	.	.	101*
COc1ccc(Nc2nc(-c3ccncc3)nc3ccccc23)cc1	.	-34	30*	.	.	19
O=C(Nc1ccc(Cl)cc1)Nc1ccccc1C(=O)O	4	-183	-10	-3	-119	.
CCOC(=O)c1cccc(NC(=O)CSc2nnc(C)n2CC2CCCO2)c1 (stereo unspecified)	.	-20	-1	.	.	.
COc1cc(Cl)cc(/C=N/NC(N)=O)c1O	4	0	0	-1	9	.
COc1cc(OC)nc(-n2ncc(Br)c(Br)c2=O)n1	87*	-20	56*	96*	94*	70*
CN(C)c1ccc(NC(=S)NC23CC4CC(CC(C4)C2)C3)cc1	.	-117	6	.	.	.
O=C(Cc1ccccc1)Nc1ccc(NC(=O)c2ccco2)cc1Cl	.	-52	-5	.	.	.
CC(=O)c1ccc(Nc2cc(C)nc3ccccc23)cc1	12	15	38*	7	42	35*
COc1cc(/C=C/C(=O)c2ccc3c(c2)OCCO3)cc(Br)c1OCC(=O)N(C)C	.	43	24*	.	.	17
O=C(N/N=C/c1ccc([N+](=O)[O-])o1)c1cc(-c2ccc(-c3ccccc3)cc2)nc2ccccc12	62*	32	36*	64*	90*	52*
O=C(Nc1ccc(F)c([N+](=O)[O-])c1)c1ccc2c(c1)C(=O)OC2=O	-1	8	-3	0	.	.
CCOC(=O)CSC1=C(C#N)C(c2ccc(C)s2)CC(=O)N1 (stereo unspecified)	77*	53	75*	81*	91*	53*
COC(=O)CC1COc2ccccc2N1S(=O)(=O)c1ccc(OC)cc1 (stereo unspecified)	.	32	31*	.	.	0
O=C(CSCc1cccc(Cl)c1)Nc1ccccc1-c1ccccc1	8	2	-1	4	-16	.
Cc1cccc(OCC(=O)Nc2ccc(C(=O)NCc3cccnc3)cc2)c1	-4	7	26*	12	10	-12
COc1ccc(/C=N\NC(=O)c2ccccc2F)cc1COc1ccc(F)cc1	.	14	23*	.	.	14

Screening results deposited in PubChem by several laboratories.
